The source of these data is PubChem BioAssay AID624351 (Southern Research Specialized Biocontainment Screening …, 2012).

Out of some 2,400 compounds screened, about 1,400 (58%) were called active. So high a share suggests a set chosen from earlier hits. The list shows a part of the results. Unmarked numbers belong to inactive results.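 How the source made its calls: active means inhibition of 30% or more at any tested dose; inconclusive means primary hits over the limit that were never retested; inactive means the rest.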

A short description of this experiment: ADP Hunter readout inhibition without MgcRacGAP – biochemical, coupled enzyme counter-screen, artefact control for MgcRacGAP inhibitor project, dose response (AID 624351).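 Further: signal is the ADP detection kit reading of free GDP without any GAP enzyme.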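 On inhibition: 0% = median positive control wells and 100% = median negative control wells.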 To be noted: fluorescence, no MgcRacGAP; series mostly up to 80 µM; inhibition: at the top concentration.
In general, inhibition refers to the drop in the measured response relative to a control, in per cent. Regarding `O=S(=O)(O)c1ccc(O)c2cc(Nc3ccccc3)ccc12`, the “inhibition” value was 17.6%.

Consider `CC1(C)O[C@@H]2[C@H](O1)[C@@H](COS(=O)(=O)O)O[C@H]2n1c(=S)[nH]c2c(=O)[nH]c(N)nc21`, for which the IC50 is 55.7 µM (active).

Take `COc1cc(/C=N/NC(=O)C(C)n2nnc3ccccc32)ccc1O` (stereo unspecified): the IC50 is 23.6 µM (active). Regarding `CN(C)CCCN1c2ccc(O)cc2Sc2ccc(Cl)cc21`, the IC50 is 13.1 µM (active).

Regarding `COc1cc(/C=C/C(=O)OCC(=O)N2CCC(Cc3ccccc3)CC2)ccc1O`, the IC50 is 49.4 µM (active).

As to `COc1cc(CNCc2cc(OC)c(OC)c(OC)c2)cc(OC)c1`, the “inhibition” value is -0.49%.

In the case of `CCn1c2ccccc2c2cc(CNCc3ccc(OC)cc3OC)ccc21`, the “inhibition” value was 7.53%.

As to `Cc1ccc2nc(/N=C(\N)NC(=O)N3c4ccccc4Sc4ccccc43)nc(C)c2c1`, the “inhibition” value was 17.9%.

With `CN(CCOc1ccc(Cl)c(Cl)c1)Cc1ccccc1`, the “inhibition” value is 7.09%.

Turning to `COc1cc(/C=C/C(=O)OCC(=O)N2CC3(C)CC2CC(C)(C)C3)ccc1O` (stereo unspecified), the IC50 is 44.7 µM (active).

For the molecule `Cc1cc2[nH]c3c(c[n+](C)c4ccccc34)c2cc1C`, the “inhibition” value is 21.4%.

Take `NC(CSS(=O)(=O)O)=NCCC12CC3CC(CC(O)(C3)C1)C2`: the “inhibition” value is 3.73%.

Usually IC50 stands for the concentration that inhibits the measured activity by half.

Turning to `CCN=c1scc(C)n1/N=C/c1cc(Br)c(O)c(OC)c1`, the IC50 was 28.7 µM (active).

Take `CCOc1cc(/C=N/Nc2ncc(C)c(=O)[nH]2)ccc1O`: the IC50 is 38.9 µM (active).

In the case of `CCN(CC)S(=O)(=O)c1cccc(C(=O)N/N=C/c2ccc(OC)c(O)c2)c1`, the IC50 was 81.2 µM (active).

`CCN(CC)CCCC(C)NC(=O)c1c(NC(=O)c2ccccc2)sc2c1CCCC2` (stereo unspecified): the “inhibition” value is 14.1%.

In the case of `COCCCn1c(=S)[nH]c2sc3c(c2c1=O)CCCC3`, the IC50 is 30.9 µM (active).

Regarding `COc1ccc(NC(=S)NCC2CCN(c3ccc(OC)cc3)C2)cc1` (stereo unspecified), the IC50 is 52.5 µM (active).

In the case of `COc1ccc(OC)c(CN2CCN(Cc3cccc4ccccc34)CC2)c1`, the “inhibition” value is 19.4%.

`COc1cc(/C=N/n2nnnc2N)ccc1O`: the IC50 was 18.4 µM (active).

Take `Oc1ccc2ccc(Cl)cc2c1`: the IC50 was 53.9 µM (active).

In the case of `Cc1cnc(NC(=O)C(C)N2CCN(C)CC2)s1` (stereo unspecified), the “inhibition” value was 24.8%.

Consider `O=c1c2ccccc2n2c(=S)[nH]nc2n1-c1ccccc1`, for which the IC50 was 20.6 µM (active).

For `CC(CCN1CCN(CCO)CC1)c1ccccc1` (stereo unspecified), the “inhibition” value was 3.17%.

`COc1cc2c(cc1OC)C(c1cc(Br)c(OC)c(OC)c1)CC(=O)N2` (stereo unspecified): the “inhibition” value is 3.38%.

On to `Nc1ccccc1Nc1ccccc1`, for which the IC50 was 34 µM (active).

`CCCS(=O)(=O)N1CCN(C2Cc3ccccc3C2)CC1`: the “inhibition” value is 22%.

Consider `CCOc1cc(/C=N/NC(=O)C(C)Sc2ccccn2)ccc1O` (stereo unspecified), for which the IC50 is 44.5 µM (active).

Regarding `Oc1cccc2c(NC(=S)Nc3ccc(OC(F)F)cc3)cccc12`, the IC50 was 83.5 µM (active).

For the molecule `COc1ccc(CN2CCN(Cc3ccccc3F)CC2)c(OC)c1`, the “inhibition” value is 27.5%.

For the molecule `CSc1ccc(CN2CCC(C(=O)NCc3ccc(C)cc3)CC2)cc1`, the “inhibition” value is 21.7%.

Regarding `C=CCc1cc(Cl)ccc1OCCn1ccnc1`, the “inhibition” value was -0.57%.

For the molecule `CCOc1ccccc1CN(CCc1ccc2c(c1)OCO2)Cc1ccccn1`, the “inhibition” value was 17.6%.

With `COc1cc(/C=C2\SC(=S)N(NC(=O)c3ccncc3)C2=O)ccc1O`, the IC50 was 44.1 µM (active).

On to `Cc1sc2c3ccsc3ccc2[n+]1C`, for which the “inhibition” value was 0.2%.

For `COc1cc(C=C2C(=O)c3ccccc3C2=O)cc(OC)c1OC`, the “inhibition” value was -0.2%.

As for `CCN1/C(=C/c2ccc3cc(C)ccc3[n+]2CC)Sc2cc(C)ccc21`, the “inhibition” value is 0.65%.

As to `COc1ccc2c(c1)-c1nc(/N=C/c3ccccc3O)sc1CC2`, the IC50 is 32.7 µM (active).

Consider `Cc1ccn2c(Nc3ccc4c(c3)OCO4)c(-c3ccc(O)cc3)nc2c1`, for which the IC50 is 32.4 µM (active).

As to `Oc1ccc(N2CCN(C(=S)NCCc3ccccc3)CC2)cc1`, the concentration for half-maximal inhibition (IC50) is 32.2 µM (active).

As for `CCCCN(CC)CCNC(=O)CCC(=O)Nc1ccc2nc(N3CCN(C)CC3)cc(C)c2c1`, the “inhibition” value is 18.5%.

As to `CNC(=S)N/N=C/c1ccc(N2CCOCC2)s1`, the “inhibition” value was -3.84%.

`O=C(O)c1ccccc1C(=O)Nc1ccc(Nc2ccccc2)cc1`: the IC50 was 62.4 µM (active).

Turning to `O=C1CSC(=S)N1Nc1ccccc1`, the IC50 is 68 µM (active).

Turning to `Nc1cc([N+](=O)[O-])ccc1Nc1ccc(O)cc1`, the IC50 is 36.7 µM (active).

`CCOc1ccccc1Oc1cn[nH]c1-c1ccc(O)cc1O`: the IC50 was 33.8 µM (active).

As for `CC(=O)c1c(C)c(C)c2n1CCn1c(C)ccc1-2`, the IC50 is 44.7 µM (active).

For `Nc1ccc(Cn2ccc3c4c(N)nc(N)nc4ccc32)cc1`, the “inhibition” value was 3.98%.

In the case of `COc1cc(/C=C/C(=O)OCC(=O)Nc2cccc(F)c2)ccc1O`, the IC50 was 41 µM (active).

On to `CCN(CC)C(=O)C1CCCN(Cc2ccc3c(c2)OCO3)C1` (stereo unspecified), for which the “inhibition” value is 11.7%.

For `Cc1cnc(NC(=O)CN2CCN(c3ccccc3F)CC2)s1`, the “inhibition” value is 18.6%.

`CC(CN1CCN(Cc2ccccc2)CC1)c1ccccc1` (stereo unspecified): the “inhibition” value is -2.98%.

Consider `Cn1c(=O)[nH]c(=O)c2c1[nH]c(=S)n2CCCc1ccccc1`, for which the IC50 was 15.2 µM (active).

`CN1CCN(C(=O)c2sc(=S)n(-c3ccccc3)c2N)CC1`: the “inhibition” value is 0.54%.

For `CCOc1ccc(OCCOCCN2CCCC2)cc1`, the “inhibition” value was 18.7%.

As for `O=C(Nc1cc(Br)c(O)c(Br)c1)c1cccc(NC(=O)c2ccco2)c1`, the IC50 is 81.3 µM (active).
